This is part of a sample that, as a whole, favours compounds with a hit. Of some 83,000 tested, about 20% had one in any assay.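 96-well plates, one dose, 48 hours. Percent growth reported; active if below 10.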 Unmarked numbers belong to inactive results. Calls of active or inactive are those of the source.
Columns and labels:
Assay in all cases: NCI-60 one-dose screen, 48 h (100 = growth as untreated, 0 = no growth, -100 = all killed)
Conditions in all cases: 10 µM unless noted
[1] = system: DU-145 prostate
[2] = system: K-562 leukemia
[3] = system: MALME-3M melanoma
[4] = system: MDA-MB-231 breast
[5] = system: RXF 393 renal
[6] = system: SF-268 CNS
[7] = system: SF-295 CNS
[8] = system: SF-539 CNS
[9] = system: UACC-257 melanoma
[10] = system: M14 melanoma
[11] = system: HCT-15 colon
[12] = system: HT29 colon
[13] = system: SNB-75 CNS
[14] = system: SNB-19 CNS
[15] = system: U251 CNS
[16] = system: PC-3 prostate
[17] = system: SK-MEL-5 melanoma
[18] = system: UACC-62 melanoma
[19] = system: LOX IMVI melanoma
[20] = system: SK-MEL-28 melanoma

Structure (SMILES) | growth [1] | growth [2] | growth [3] | growth [4] | growth [5] | growth [6] | growth [7] | growth [8] | growth [9] | growth [10] | growth [11] | growth [12] | growth [13] | growth [14] | growth [15] | growth [16] | growth [17] | growth [18] | growth [19] | growth [20]
Cc1ccc(=O)n(-c2ccc(Br)cc2F)c1 | 109% | 99.4% | 101% | 103% | 103% | 104% | 100% | 98.9% | 102% | 97.4% | 105% | 107% | 74.9% | 105% | 98.1% | 91.4% | 97.3% | 101% | 94.5% | 108%
O=C1CCC(c2c(O)cc(O)c3c(=O)c(O)c(-c4ccc(O)c(O)c4)oc23)N1 (centres undefined) | 105% | 96.1% | 89.6% | 118% | 99.8% | 96.4% | 101% | 103% | 86.1% | 101% | 102% | 84% | 99.2% | 108% | 101% | 93.3% | 101% | 88.5% | 96.9% | 102%
CC(C)CNCC(=O)Nc1ccc(Cc2ccc(NC(=O)CNCC(C)C)cc2)cc1 | 58.3% | -27.7% (active) | -23% (active) | -0.499% (active) | 46.7% | 59.7% | 78.5% | 77.8% | 62.6% | 38.6% | 50.2% | 15.8% | 65.7% | 72.6% | 50.5% | 25.8% | 40.3% | 64.6% | 60.4% | 80.4%
COc1ccc(Cn2cc3c(c2-c2cc(OC)c(OC)c(OC)c2)CCc2c(CO)noc2-3)cc1 | 19.4% | 7.1% (active) | 94.8% | 18% | 2.44% (active) | 43% | 14.8% | 3.55% (active) | 64.6% | 7.98% (active) | 17.6% | 8.14% (active) | 40% | 30.2% | 11.2% | 26.5% | 5.04% (active) | 12.7% | 30.6% | 54%
NC(=O)C1=C[C@H]2[C@H]3C=C[C@@]2(O)C(=O)O[C@@H]3O1 | 45.9% | 61.8% | 4.54% (active) | 61.5% | 8.42% (active) | 58.2% | 88.5% | 65.6% | 28.9% | 32% | 44.8% | 47% | 76.7% | 82% | 63.1% | 59.1% | 60.7% | 35.5% | 22.9% | 25.2%
Cc1c(Cl)ccc2c(C(=O)Cl)cc(-c3ccccc3)nc12 | 101% | 97.1% | 104% | 97% | 110% | 102% | 94.7% | 100% | 87.9% | 98.1% | 101% | 116% | 97.4% | 98.6% | 96.6% | 96% | 96.5% | 92.7% | 94.9% | 103%
NS(=O)(=O)c1ccc(CCN2C(=O)/C(=C\c3ccc(Cl)cc3)C=C2c2ccc(Oc3ccccc3)cc2)cc1 | 89.4% | 47.8% | 82% | 72.9% | 70.3% | 82.7% | 77.3% | 97.7% | 92.4% | 73.7% | 64.8% | 65.4% | 77.9% | 80.3% | 74.5% | 38.6% | 77.4% | 68.8% | 81% | 79.8%
CC(=O)n1cc(/C=C2\N=C(c3ccc(Cl)cc3)N(c3ccc(S(=O)(=O)Nc4nccs4)cc3)C2=O)c2ccccc21 | 102% | 59.6% | 120% | 95.5% | 86.7% | 83% | 85.6% | 90.6% | 99.7% | 83.4% | 95% | 103% | 92.2% | 67.7% | 56.2% | 72.6% | 80.1% | 84.1% | 93.2% | 82.2%
Cc1cc2nc(-c3c(N)ncc(C#N)c3-c3ccc(Cl)cc3)[nH]c2cc1C | 31.9% | 62.9% | 63% | 66.4% | 70.9% | 73.4% | 58.3% | -9.94% (active) | 51.9% | 53.7% | 67.2% | 29.8% | 56.6% | 84.7% | 18% | 53.5% | 71.9% | 57.8% | 51.7% | 57.6%
COC(=O)c1oc2c(C(=O)/C=C/c3ccc(OC)cc3)c(OCCN3CCOCC3)ccc2c1C | 1.8% (active) | -37.3% (active) | -14.1% (active) | 3.21% (active) | -64.4% (active) | 11.5% | 18.3% | -34% (active) | 55.5% | 11.5% | -57% (active) | -20.4% (active) | -26.8% (active) | -2.78% (active) | -81.7% (active) | 8.1% (active) | -100% (active) | -0.039% (active) | -85.3% (active) | 4.47% (active)
CCOc1ccc(NC(=O)Nc2cc(C(C)C)ccc2C)cc1 | 93.2% | 85% | 105% | 16.7% | -31.8% (active) | 69.2% | 104% | 90% | 66.4% | 93.4% | 83.3% | 85% | 19.5% | 79.5% | 28.9% | 69.3% | 124% | 80% | 71.2% | 68%
Cc1ccc(-c2cn3cc([N+](=O)[O-])ccc3n2)cc1 | 68.8% | 82% | 103% | 79.1% | 90.4% | 77.3% | 101% | 91.2% | 87.4% | 72.5% | 80.2% | 91.6% | 77.5% | 92.1% | 85.6% | – | 58.9% | 82.6% | 58.3% | 94.3%
C#C[C@@]1(O)[C@@H](CO)O[C@@H](n2cc(C(F)(F)F)c3c(N)ncnc32)[C@@H]1O | 10.2% | 5.44% (active) | -22% (active) | 14% | -30.3% (active) | 11.9% | 7.42% (active) | -25.3% (active) | 21% | 9.25% (active) | 3.11% (active) | 0.254% (active) | -54.8% (active) | 10.7% | 6.37% (active) | 14% | -65.5% (active) | -1.29% (active) | -23.6% (active) | 28.1%
CC(C(C(=O)N1CCCCC1)N1CCCCC1)N1CCCCC1 (centres undefined) | 122% | 94.7% | 118% | 112% | 112% | 115% | 117% | 116% | 101% | 103% | 107% | 105% | 100% | 103% | 97.9% | 107% | 112% | 102% | 107% | 107%
Cc1nccc2c3ccc(OCc4cn(-c5ccc(Br)cc5)nn4)cc3n(CCCc3ccccc3)c12 | 48.6% | 14.9% | -61.1% (active) | -1.95% (active) | -26.2% (active) | -15.5% (active) | 98.2% | -59.8% (active) | -20% (active) | -81.7% (active) | 60.5% | 10.5% | 26.7% | 56.1% | -61% (active) | 14.1% | 30.4% | 6.16% (active) | -39.6% (active) | -67.6% (active)
O=[N+]([O-])c1ccccc1NC1c2ccccc2Oc2ccccc21 | 58.3% | 11.2% | 48.4% | 71.7% | 81.1% | 41.2% | 23.6% | 58.2% | 74.2% | 36.6% | 37% | 11% | 69.5% | 68.7% | 40.9% | 56.1% | 46% | 48.7% | 65.1% | 69.3%

Reference: PubChem BioAssay (NCI)
